In PubChem BioAssay (NCATS):
Records with an inconclusive call do not appear. Unmarked numbers belong to inactive results. Active and inactive are the calls of the source. Calls follow the shape of the dose curve; as a rule, active = well fitted curve in the direction sought with a large enough effect; inconclusive = small, poorly fitted or top-dose-only effect, or another doubt; inactive = no such curve, though single readings can be large; an effect the other way counts as inactive or inconclusive.

test system: not listed separately; assay: Quantitative high throughput screen for delayed death inhibitors of the malarial parasite plastid, 48 hour incubation (AID 488752); conditions: Plasmodium falciparum growth; series mostly up to 28.7 µM; activity change, negative = inhibition: at the top concentration; also: nearly all actives have a fitted effect of over 65% in size; also: potency is read from the fitted curve at half-maximal effect; as to activity change, negative = inhibition: % is scaled to controls: 0 for no effect and ±100 for the full control effect
Summary of the method: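 One parasite generation (48 h, 37 C, 5% CO2) of luciferase-reporter P. falciparum in erythrocytes is run with test compound; decreased luminescence indicates inhibited growth.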

| Compound | activity change, negative = inhibition | Potency |
| --- | --- | --- |
| NNCCc1ccccc1 | 6.82% |  |
| NCCc1ccc(O)c(O)c1 | -0.743% |  |
| Cc1[nH]c(=O)c(C#N)cc1-c1ccncc1 | 3.67% |  |
| NC[C@H](O)c1ccc(O)c(O)c1 | -1.93% |  |
| Cc1[nH]c(=O)c(C#N)cc1-c1ccc2nccn2c1 | 6.51% |  |
| O=C1CCc2cc(OCCCCc3nnnn3C3CCCCC3)ccc2N1 | 12.6% |  |
| Nc1nc2c(ncn2COCCO)c(=O)[nH]1 | -2.35% |  |
| Clc1cccc(Cl)c1NC1=NCCN1 | -0.857% |  |
| c1ccc([C@H]2CN3CCSC3=N2)cc1 | -0.0263% |  |
| CC(C)(Sc1ccc(CCN(CCCCC2CCCCC2)C(=O)NC2CCCCC2)cc1)C(=O)O | -7.09% |  |
| OC(CN1CCC(Cc2ccc(F)cc2)CC1)c1ccc(Cl)cc1 (stereo unspecified) |  | 3.29 µM (active) |

biological target: Thioredoxin reductase 1, cytoplasmic (Rattus norvegicus) (UniProt O89049); assay: qHTS Assay for Substrates of Mammalian Selenoprotein Thioredoxin Reductase 1 (TrxR1) (AID 488772); conditions: purified TrxR1, NADPH consumption substrate assay; series mostly up to 57.1 µM; activity change, negative = NADPH consumption: at the top concentration;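 also: NADPH fluorescence in the first read after selenite addition and not the 8 min delta; 0% is about no effect; a drop in NADPH fluorescence below the no-compound background marks a TrxR1 substrate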
Sequence (O89049 whole entry, looked up): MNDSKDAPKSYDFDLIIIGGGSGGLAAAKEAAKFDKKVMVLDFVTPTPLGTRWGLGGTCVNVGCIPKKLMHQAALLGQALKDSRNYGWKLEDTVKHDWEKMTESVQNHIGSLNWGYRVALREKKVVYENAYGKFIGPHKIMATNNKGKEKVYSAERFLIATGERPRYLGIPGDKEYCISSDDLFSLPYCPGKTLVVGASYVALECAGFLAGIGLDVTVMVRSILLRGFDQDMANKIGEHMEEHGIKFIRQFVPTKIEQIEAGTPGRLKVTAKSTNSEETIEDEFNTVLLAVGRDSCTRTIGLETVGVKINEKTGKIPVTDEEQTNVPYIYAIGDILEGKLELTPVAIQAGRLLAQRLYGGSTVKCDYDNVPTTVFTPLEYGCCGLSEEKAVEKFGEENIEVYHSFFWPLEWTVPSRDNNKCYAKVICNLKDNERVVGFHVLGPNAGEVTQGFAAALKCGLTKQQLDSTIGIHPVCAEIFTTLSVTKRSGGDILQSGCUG
Summary of the method: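 Quantitative HTS in Tris-HCl buffer at pH 7.5 with EDTA and Tween-20, using rat TrxR1, 400 uM NADPH and 400 uM selenite (final). A fall in initial NADPH fluorescence relative to background marked substrate behaviour.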

| Compound | activity change, negative = NADPH consumption |
| --- | --- |
| CCOC(=O)N1CCC(=C2c3ccc(Cl)cc3CCc3cccnc32)CC1 | -12.2% |
| O=C(Nc1nc2ccccc2n1CCN1CCOCC1)c1cccc([N+](=O)[O-])c1 | -4.61% |
| C[C@]12CCC(=O)C=C1CC[C@@H]1[C@@H]2[C@@H](O)C[C@@]2(C)[C@H]1CC[C@]2(O)C(=O)CO | -14.8% |
| O=C(O)COCCN1CCN(C(c2ccccc2)c2ccc(Cl)cc2)CC1 (stereo unspecified) | -7.83% |
| NNCCc1ccccc1 | -1.86% |
| NCCc1ccc(O)c(O)c1 | -2.12% |
| Cc1[nH]c(=O)c(C#N)cc1-c1ccncc1 | -5.82% |
| NC[C@H](O)c1ccc(O)c(O)c1 | -4.9% |
| Cc1[nH]c(=O)c(C#N)cc1-c1ccc2nccn2c1 | -2.13% |
| Cc1cccc(-c2[nH]c(C(C)(C)C)nc2-c2ccc3nccnc3c2)n1 | 1.83% |
| OC(CCN1CCCCC1)(c1ccccc1)C1CC2C=CC1C2 (stereo unspecified) | -11% |
| O=C1CCc2cc(OCCCCc3nnnn3C3CCCCC3)ccc2N1 | -10.9% |
| Cc1oncc1C(=O)Nc1ccc(C(F)(F)F)cc1 | -6.49% |
| Nc1ncnc2nc(-c3ccc(N4CCOCC4)nc3)cc(-c3cccc(Br)c3)c12 | 3.29% |
| Nc1nc2ccc(OC(F)(F)F)cc2s1 | -10.7% |
| Clc1cccc(Cl)c1NC1=NCCN1 | -7.88% |
| c1ccc([C@H]2CN3CCSC3=N2)cc1 | -7.44% |
| CC(C)(Sc1ccc(CCN(CCCCC2CCCCC2)C(=O)NC2CCCCC2)cc1)C(=O)O | -5.11% |
| Cn1cnc([N+](=O)[O-])c1Sc1ncnc2nc[nH]c12 | -12.2% |
| CCC(C)N(C)C(=O)c1cc2ccccc2c(-c2ccccc2Cl)n1 (stereo unspecified) | -10.2% |
| Oc1ccc(C2CNCCc3c2cc(O)c(O)c3Cl)cc1 (stereo unspecified) | 5.85% |
| CCOC(=O)C1=C[C@]2(CC)CCCN3CCc4c(n1c1ccccc41)[C@@H]32 | -9.23% |
| OC(CN1CCC(Cc2ccc(F)cc2)CC1)c1ccc(Cl)cc1 (stereo unspecified) | -5.4% |

biological target: Thioredoxin reductase 1, cytoplasmic (Rattus norvegicus) (UniProt O89049); assay: qHTS Assay for Inhibitors of Mammalian Selenoprotein Thioredoxin Reductase 1 (TrxR1) (AID 488773); conditions: purified TrxR1 enzyme activity; Potency: inhibition; series mostly up to 57.1 µM; activity change, negative = inhibition: at the top concentration; also: nearly all actives have a fitted effect of over 40% in size; also: potency is read from the fitted curve at half-maximal effect;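 as to activity change, negative = inhibition: drop in NADPH fluorescence over an 8 min run after selenite addition; % is scaled to controls: 0 for no effect and ±100 for the full control effect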
Summary of the method: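 Steps: enzyme (90 nM) plus NADPH (400 uM final), 5 min at ~22 deg C; compound added, 15 min; selenite (400 uM final) added; fluorescence followed for 8 min. Concentration-response curves derived from the normalized delta values.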

| Compound | activity change, negative = inhibition | Potency |
| --- | --- | --- |
| CCOC(=O)N1CCC(=C2c3ccc(Cl)cc3CCc3cccnc32)CC1 | -8.2% |  |
| O=C(Nc1nc2ccccc2n1CCN1CCOCC1)c1cccc([N+](=O)[O-])c1 | 3.65% |  |
| C[C@]12CCC(=O)C=C1CC[C@@H]1[C@@H]2[C@@H](O)C[C@@]2(C)[C@H]1CC[C@]2(O)C(=O)CO | -17.8% |  |
| O=C(O)COCCN1CCN(C(c2ccccc2)c2ccc(Cl)cc2)CC1 (stereo unspecified) | -2.7% |  |
| NNCCc1ccccc1 | 17.5% |  |
| NC(N)=NC(=O)c1nc(Cl)c(N)nc1N | -1.8% |  |
| NCCc1ccc(O)c(O)c1 | -21.2% |  |
| Cc1[nH]c(=O)c(C#N)cc1-c1ccncc1 | -8.96% |  |
| Cc1[nH]c(=O)c(C#N)cc1-c1ccc2nccn2c1 | -17.8% |  |
| Cc1cccc(-c2[nH]c(C(C)(C)C)nc2-c2ccc3nccnc3c2)n1 | 4.93% |  |
| OC(CCN1CCCCC1)(c1ccccc1)C1CC2C=CC1C2 (stereo unspecified) | -9.06% |  |
| O=C1CCc2cc(OCCCCc3nnnn3C3CCCCC3)ccc2N1 | 0.151% |  |
| Cc1oncc1C(=O)Nc1ccc(C(F)(F)F)cc1 | 8.44% |  |
| Nc1nc2ccc(OC(F)(F)F)cc2s1 | 6.45% |  |
| Nc1nc2c(ncn2COCCO)c(=O)[nH]1 | -11.8% |  |
| Clc1cccc(Cl)c1NC1=NCCN1 | 0.61% |  |
| c1ccc([C@H]2CN3CCSC3=N2)cc1 | 2.2% |  |
| CC(C)(Sc1ccc(CCN(CCCCC2CCCCC2)C(=O)NC2CCCCC2)cc1)C(=O)O | -14.6% |  |
| Cn1cnc([N+](=O)[O-])c1Sc1ncnc2nc[nH]c12 |  | 15 µM (active) |
| CCC(C)N(C)C(=O)c1cc2ccccc2c(-c2ccccc2Cl)n1 (stereo unspecified) | -6% |  |
| CCOC(=O)C1=C[C@]2(CC)CCCN3CCc4c(n1c1ccccc41)[C@@H]32 | -11.7% |  |
| OC(CN1CCC(Cc2ccc(F)cc2)CC1)c1ccc(Cl)cc1 (stereo unspecified) | 0.962% |  |
